The structures appear in SMILES notation. Structures can show the parent of a compound that is named as a salt. ± gives the standard deviation.

For 14 molecules, THP-1 cell loss results are on record in the supplement of paper PMC7530171.

This test relates to THP-1. Description: THP-1 cell loss relative to DMSO control; higher = more host cell loss (toxicity); extreme values may be limits of the assay. The conditions noted are these: 10 µM; 4 days; infection: M. tuberculosis H37Rv. The method, then:
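OICR kinase inhibitor library screened in duplicate at 10 uM against M. tuberculosis-infected THP-1 macrophages, 4 days at 37 C. THP-1 cell loss (cytotoxicity or loss of adherence) was quantified from Hoechst-stained nuclei counts by high-content imaging and normalised to the 1% DMSO control; 100 = complete loss of host cells.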
As to `Oc1ccc(Nc2nc(-c3ccc(Cl)cc3)cs2)cc1` [2-(p-Hydroxyanilino)-4-(p-chlorophenyl) thiazole], the THP-1 cell loss was determined as 100%.
Then `O=Nc1c(-c2c(O)[nH]c3cc(Br)ccc23)[nH]c2ccccc12` [6-bromoindirubin-3'-oxime], with 100%.
`C[C@@H](Oc1cc(-c2cnn(C3CCNCC3)c2)cnc1N)c1c(Cl)ccc(F)c1Cl` showed a THP-1 cell loss of 33.8 ± 9.9%.
Then `COc1cc2ncnc(Nc3ccc(Oc4ccccc4)cc3)c2cc1OC`, with 0%.
Turning to `c1cc(OCCN2CCCCC2)cc(-c2n[nH]c3ccc(-c4nnc[nH]4)cc23)c1`, the THP-1 cell loss was 3.37 ± 4.8%.
Then `Cc1cc(Nc2ncc3cc(-c4c(Cl)cccc4Cl)c(=O)n(C)c3n2)ccc1F`, with 88.1 ± 17%; and `O=C(Nc1ccc(-c2cn[nH]c2)cc1)C1COc2ccccc2O1` (centres undefined) [Rho Kinase Inhibitor V], with 6.82 ± 9.6%; and `Cc1ccc2nc(NCCN)c3ncc(C)n3c2c1`, with 100%.
The result for `CCc1cc(Nc2nccc(-c3c(-c4ccc(OC)c(C(=O)Nc5c(F)cccc5F)c4)nc4ccccn34)n2)c(OC)cc1N1CCC(N2CCN(S(C)(=O)=O)CC2)CC1` reads 10.9 ± 13%.
The result for `O=C(Nc1cccc(Nc2ncc(Br)c(NCCc3cnc[nH]3)n2)c1)N1CCCC1` reads 36 ± 15%; that for `Cc1cc(C(=O)N2CCN(c3cccc(Cl)c3)CC2)n(-c2ccccc2)n1`, 23.2 ± 25%; that for `Cc1cc(Nc2nc(N[C@@H](C)c3ncc(F)cn3)ncc2Cl)[nH]n1`, 4.08 ± 4.6%.
With `Clc1ccc(Nc2nnc(Cc3ccncc3)c3ccccc23)cc1` [Vatalanib dihydrochloride], the THP-1 cell loss came out at 39.2 ± 3.4%.
Then `O=C(NC[C@H](O)CO)c1ccncc1Nc1ccc(I)cc1F`, with 100%.
